This is an account of results in PubChem BioAssay (Tox21).

Results filed as inconclusive are left out. Entries that show only a call come without a potency. Calls of active or inactive are those of the source. The call rests on the fitted dose curve; in most records, active means well fitted cell-killing curve with a large enough effect in the repeat runs; inconclusive means weak or mixed curves, or effect the other way; inactive means flat fitted curve, though single readings scatter.
Potency means the concentration at half of the fitted maximal effect.

The nature of the test: qHTS assay to identify small molecule agonists of the androgen receptor (AR) signaling pathway in the presence of an antagonist - cell viability counter screen (AID 1259379). Further: nearly all actives have a fitted effect of over 25% in size. The following applies: MDA-kb2 viability, CellTiter-Fluor, 16 h; series mostly up to 92.4 µM. The source says: National Center for Advancing Translational Sciences [NCATS]
NIH Chemical Genomics Center [NCGC]
U.S. Environmental Protection Agency [EPA]
National Institutes of Environmental Health Sciences [NIEHS]
National Toxicology Program [NTP]
U.S. Food and Drug Administration [FDA]
Androgen receptor (AR) is an important member of nuclear receptor family. Its signaling plays a critical role in AR-dependent prostate cancer and other androgen related diseases. Considerable attention has been given in the past decades to develop methods to study and screen for the environmental chemicals that have the potential to interfere with metabolic homeostasis, reproduction, developmental and behavioral functions. Therefore AR binding assay for screening against androgen agonists and antagonists can be used to identify potential endocrine disruptors.
MDA-kb2 cells (from ATCC, deposited by Wilson et al.) are human breast carcinoma cells that were stably transfected with a luciferase reporter gene under control of the MMTV promoter that contains response elements for both androgen receptor (AR) and glucocorticoid receptor (GR). This particular screening for measuring luciferase reporter gene activity using MDA-kb2 cells against Tox21 10K library compounds is a confirmation study on agonist mode screening in the presence of AR-antagonist compound (Nilutamide) at 3.0uM final concentration. The cytotoxicity of the compounds was tested in parallel by measuring the cell viability using CellTiter-Fluor assay system (Promega, Madison, WI) in the same wells.
Tox21 Assay Protocol Summary:
MDA-kb2 cells (cells cultured without CO2) were dispensed at 3,000 cells/well in 4uL of culture medium into white wall/solid-bottom 1536-well plates (Corning Life Sciences, Corning, NY) using a Multidrop Combi (Thermo Fisher Scientific Inc., Waltham, MA) dispenser. The assay plates were incubated at 37C and 0% CO2 for 5hr. One uL of 3.0uM (final concentration) Nilutamide or assay buffer was added using two separate tips of Flying Reagent Dispenser (FRD, Aurora Discovery, San Diego, CA). Then 23nL of compounds dissolved in DMSO at 15 concentrations and positive controls were transferred to the assay plates using a Pintool station (Wako, San Diego, CA). The assay plates were incubated at 37C and 0% CO2 for 16 hr. After 15hr incubation at 37C, 1uL/well CellTiter-Fluor reagent (Promega Corporation) was added to each well of the assay plates using FRD. After 1hr incubation at 37C and 0% CO2, the fluorescence signal was measured using a ViewLux plate reader (PerkinElmer, Shelton, CT).
Take `Nc1ccc(Oc2cccc(Oc3ccc(N)cc3)c2)cc1`: the Potency entry is “inactive”.

For `CC(C=O)c1ccccc1` (stereo not given), the Potency entry was “inactive”.

For `COCCC(=O)OC`, the Potency result is “inactive”.

In the case of `CO[Si](OC)(c1ccccc1)c1ccccc1`, the Potency entry was “inactive”.

Regarding `NCc1ccco1`, the Potency entry is “inactive”.

Regarding `CCCOC(=O)c1ccc(O)cc1`, the Potency entry was “inactive”.

As for `Nc1ccc2c(S(=O)(=O)O)cccc2c1S(=O)(=O)O`, the Potency result is “inactive”.

For `C/C=C/C(=O)OCC(C)C`, the Potency entry is “inactive”.

In the case of `Cc1cc(F)ccc1-c1cc(N2CC[C@@H](O)[C@H]2CO)ncc1N(C)C(=O)C(C)(C)c1cc(C(F)(F)F)cc(C(F)(F)F)c1`, the Potency was 53.6 µM (active).

Take `CSc1ccc(O)cc1C`: the Potency entry was “inactive”.

In the case of `CN1CC[C@H](c2c(O)cc(O)c3c(=O)cc(-c4ccccc4Cl)oc23)[C@H](O)C1`, the Potency entry was “inactive”.

Take `CC(C)c1ccc2sc3ccccc3c(=O)c2c1`: the Potency entry was “inactive”.

For `CCN(CC)c1ccc2c(c1)Oc1cc(N(CC)CC)ccc1C21OC(=O)c2ccccc21`, the Potency was 7.5 µM (active).

On to `CC(C)=NNC(N)=S`, for which the Potency result was “inactive”.

Turning to `Nc1ccc(N)c([N+](=O)[O-])c1`, the Potency was 54.5 µM (active).

Take `O=C1CCC(=O)N1`: the Potency entry is “inactive”.

Turning to `COc1cc([C@@H]2c3cc4c(cc3[C@@H](O[C@@H]3O[C@@H]5CO[C@@H](C)O[C@H]5[C@H](O)[C@H]3O)[C@H]3COC(=O)[C@H]23)OCO4)cc(OC)c1O`, the Potency result was “inactive”.

For `CCOC(=O)OC(=O)OCC`, the Potency result was “inactive”.

`CCc1cccc(CC)c1`: the Potency result was “inactive”.

As to `O=C(Nc1ccccc1)c1cc(Cl)ccc1O`, the Potency was 13.7 µM (active).

In the case of `CCN(CC)c1ccc(N=Nc2ccccc2)cc1`, the Potency was 27.3 µM (active).

In the case of `O[Si](c1ccccc1)(c1ccccc1)c1ccccc1`, the Potency result is “inactive”.

On to `Cn1ccnc1`, for which the Potency entry is “inactive”.

Take `CCc1cccc(C)c1N(C(=O)C(=O)O)C(C)COC` (stereo not given): the Potency result is “inactive”.

For `CC(C)(c1ccc(Oc2ccc(N)cc2)cc1)c1ccc(Oc2ccc(N)cc2)cc1`, the Potency was 54.5 µM (active).

Take `Clc1ccc2c(Cl)ccnc2c1`: the Potency entry is “inactive”.

Take `CC/C(=C(/c1ccc(O)cc1)c1ccc(OCCN(C)C)cc1)c1ccccc1`: the Potency is 40.3 µM (active).

With `Cc1ccc(N=Nc2c(O)ccc3ccccc23)c(C)c1`, the Potency is 13.3 µM (active).

For the compound `CCNc1nc(NC(C)(C)C)nc(OC)n1`, the Potency result is “inactive”.

With `Cc1cccc(C)c1C`, the Potency entry is “inactive”.

For the compound `O=C(NCc1ncc(C(F)(F)F)cc1Cl)c1c(Cl)cccc1Cl`, the Potency is 17.2 µM (active).

On to `[Cl][Sc]([Cl])[Cl]`, for which the Potency entry is “inactive”.

Regarding `CCSCC`, the Potency entry was “inactive”.

As for `CC(C)(C)c1ccc(OC2CCCCC2O)cc1` (stereo not given), the Potency entry was “inactive”.

Regarding `[Cl][Dy]([Cl])[Cl]`, the Potency result is “inactive”.

Turning to `O=C(c1ccccc1)c1ccc(Cl)cc1`, the Potency entry is “inactive”.

As for `c1ccc(C[P+](c2ccccc2)(c2ccccc2)c2ccccc2)cc1`, the Potency is 2.73 µM (active).

As to `CC/C=C(\C)C=O`, the Potency result was “inactive”.

In the case of `O=C(CCCCCCCCc1cccnc1)N1CCC(C=C(c2ccccc2)c2ccccc2)CC1`, the Potency was 61.1 µM (active).

On to `CCOc1nc(F)cc2nc(S(=O)(=O)Nc3c(Cl)cccc3C(=O)OC)nn12`, for which the Potency result is “inactive”.
